A word on the viability: it is a read-out of living cells in per cent, often relative to untreated cells.

The results in this text go back to PubChem BioAssay (NCATS).

Values joined by “and” are separate entries in the source; they are usually repeats but may differ in a detail not shown here. Identical values can stand only once. Records with an inconclusive call do not appear. Values without a mark were called inactive. Active and inactive are the calls of the source. The call rests on the fitted dose curve; in most records, active means well fitted curve in the direction sought with a large enough effect; inconclusive means small, poorly fitted or top-dose-only effect, or another doubt; inactive means no such curve, though single readings can be large; an effect the other way counts as inactive or inconclusive.

The target in assay [1] is Cellular tumor antigen p53 (Homo sapiens) (UniProt P04637). In words: Primary qHTS for small molecule compounds that upregulate eGFP-tagged delta133p53alpha (in N-terminal) cells. (AID 2060322).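 Further: cells pre-induced with doxycycline then dosed without doxycycline; series mostly up to about 56 µM; 0% = DMSO vehicle and 100% = reference activator; nearly all actives have a fitted effect of over 75% in size.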 Conditions: NCI-H358 eGFP-delta133p53alpha fluorescence, 24 h; activation: hits give high values. In short, it runs like this: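 NCI-H358 cells pre-induced 24 h with 10 ng/ml doxycycline for eGFP-delta133p53alpha, plated dox-free and exposed 24 h at 37C to titrated compounds. Fixed, Hoechst-stained; gated GFP peak intensity by laser scanning cytometry, normalized to DMSO (0%) and 57.5 uM 5-azacytidine (100%).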
Sequence of Cellular tumor antigen p53 (Homo sapiens) (P04637 whole entry, looked up): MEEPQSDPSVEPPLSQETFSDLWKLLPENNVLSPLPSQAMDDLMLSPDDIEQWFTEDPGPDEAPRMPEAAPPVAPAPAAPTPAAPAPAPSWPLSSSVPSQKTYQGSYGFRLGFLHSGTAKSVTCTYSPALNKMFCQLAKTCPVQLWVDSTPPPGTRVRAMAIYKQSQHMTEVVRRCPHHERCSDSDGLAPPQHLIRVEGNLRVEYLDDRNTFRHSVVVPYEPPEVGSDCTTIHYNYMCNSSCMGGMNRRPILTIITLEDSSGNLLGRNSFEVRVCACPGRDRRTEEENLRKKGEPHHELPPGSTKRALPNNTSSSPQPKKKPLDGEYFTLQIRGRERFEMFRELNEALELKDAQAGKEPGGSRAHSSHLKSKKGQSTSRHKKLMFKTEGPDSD
Background: In qHTS, concentration-response curves come from the screen itself.

Assay [2] is described as follows: BET inhibitor-based combinations targeting novel dependencies in MECOM-rearranged (r) AML: SET-2 cell line (AID 2202231). Further: nearly all actives have a fitted effect of over 35% in size. Further: potency means the concentration at half of the fitted maximal effect.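 On viability: plate controls were DMSO treated cells for no effect and wells without cells for full effect.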 Conditions: SET-2 AML cells viability, CellTiter-Glo luminescence, 48 h; viability: hits give low values, concentration not given here. The method in brief: (§1)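 Luminescent ATP readout (CellTiter-Glo) after 48 hr drug exposure gives viability. Curves span 11 concentrations and are normalized to DMSO and empty wells. Activity is reported as area under the curve and its Z-transform within each cell line.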
A general note: ATP-based viability assays read luminescence as a measure of living cells.

Assay [3] in a line: BET inhibitor-based combinations targeting novel dependencies in MECOM-rearranged (r) AML: OCI-AML3 cell line (AID 2202232). Further: nearly all actives have a fitted effect of over 35% in size. Further: potency means the concentration at half of the fitted maximal effect. Conditions: Potency: OCI-AML3 viability. In short, it runs like this: as §1
Assay [4] is described as follows: BET inhibitor-based combinations targeting novel dependencies in MECOM-rearranged (r) AML: HNT-34 cell line (AID 2202234).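 Further: plate controls were vehicle wells for no effect and cell-free wells for full effect; nearly all actives have a fitted effect of over 35% in size.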 The method in brief: (§2)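 Luminescent ATP readout (CellTiter-Glo, 15 min at room temperature) after 48 hr drug exposure gave viability. Dose-response curves, normalized to DMSO and empty-well controls, were summarized as area under the curve and its mean-centred Z-score.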

The nature of assay [5]: BET inhibitor-based combinations targeting novel dependencies in MECOM-rearranged (r) AML: UCSD-AML1 cell line (AID 2202235).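 Further: series mostly up to about 46 µM; plate controls were DMSO vehicle wells for no effect and blank wells for full effect; nearly all actives have a fitted effect of over 40% in size.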 The method in brief: as §2
Assay [6] in a line: BET inhibitor-based combinations targeting novel dependencies in MECOM-rearranged (r) AML: AML-191 cell line (AID 2202236;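 further: plate controls were vehicle wells for no effect and wells without cells for full effect; nearly all actives have a fitted effect of over 35% in size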). In short, it runs like this:
as §1

Assay [7] can be described thus: BET inhibitor-based combinations targeting novel dependencies in MECOM-rearranged (r) AML: AML-194 cell line (AID 2202237; further: nearly all actives have a fitted effect of over 40% in size; further: potency means the concentration at half of the fitted maximal effect). In short, it runs like this: as §1
Assay [8] is described as follows: BET inhibitor-based combinations targeting novel dependencies in MECOM-rearranged (r) AML: MV-4-11 cell line (AID 2202233). Further: potency means the concentration at half of the fitted maximal effect; nearly all actives have a fitted effect of over 45% in size. The method in brief: as §2

Turning to `CC#CCn1c(N2CCC[C@@H](N)C2)nc2c1c(=O)n(Cc1nc(C)c3ccccc3n1)c(=O)n2C`, the activation in assay [1] was 6.37%. Further, the viability in assay [2] is 113%. Moreover, the Potency entry in assay [3], in assay [4], in assay [5], in assay [6] and in assay [7] was “inactive” throughout.

On to `CC(=O)O[C@H]1C[C@@H]2CC[C@@H]3[C@H](CC[C@@]4(C)[C@H]3C[C@H]([N+]3(C)CCCCC3)[C@@H]4OC(C)=O)[C@@]2(C)C[C@@H]1N1CCCCC1`, for which, in assay [1], the activation was 9.6%. For the same molecule, the viability in assay [2] was 116%. Further, the Potency entry in assay [3], in assay [4], in assay [5] and in assay [7] was “inactive” throughout.

Regarding `CC(N)C12CC3CC(CC(C3)C1)C2` (stereo unspecified), the activation in assay [1] is -14.2% and 12.7%. Besides, the viability in assay [2] is 106%. The Potency result in assay [3], in assay [4], in assay [5], in assay [6] and in assay [7] was “inactive” in each case.

In the case of `COc1cc(NC(=O)c2ccc(-c3ccc(Cl)cc3)o2)cc(OC)c1`, in assay [1], the activation was 1.2%. Moreover, the viability in assay [2] was 110%. Further, the Potency entry in assay [3], in assay [4], in assay [6] and in assay [7] was “inactive” each time.

For the molecule `COc1ccc(Nc2nccc(NCCO)n2)cc1`, the activation in assay [1] is 25.6%. In addition, the viability in assay [2] is 106%. Also, the Potency in assay [3] is 23.5 µM (active). Also, the Potency entry in assay [4], in assay [5], in assay [6] and in assay [7] was “inactive” each time.

With `O=C1c2cccc(O)c2C(=O)c2c(O)cc(CO)cc21`, in assay [1], the activation was -5.26%. Also, the viability in assay [2] was 116%. The Potency result in assay [3], in assay [4], in assay [5] and in assay [6] was “inactive” throughout.

Take `CCc1cc(-c2n[nH]c(C)c2-c2ccc3c(c2)OCCO3)c(O)cc1O`: the activation in assay [1] was 2.7%. Also, the Potency in assay [2] is 14.8 µM (active); in assay [3], 18.6 µM (active); in assay [8], 4.68 µM (active); in assay [7], 16.6 µM (active).

Take `O=c1[nH]c(=O)n(C2CCCO2)cc1F` (stereo unspecified): the activation in assay [1] was -1.88%. Besides, the viability in assay [2] was 111%. For the same molecule, the Potency entry in assay [3], in assay [4], in assay [5], in assay [6] and in assay [7] was “inactive” throughout.
